Screens (PubChem BioAssay)
The list is not random: actives were taken first. Their share in the collection is about 19%.
DT40 TDP1 CPT: growth inhibition of DT40 Tdp1-/-;hTDP1 cells with camptothecin (screen for TDP1 inhibitors); Potency, µM (titrated, usually from 46.2 µM), without a hit: at the highest dose activity change, negative = growth inhibition, most hits filed as inhibitors; chicken DT40 Tdp1-/-;hTDP1 cells + 20 nM CPT, ATP luminescence, 48 h; hit rate 12% among 420,000; note: potency is the fitted concentration of half-maximal effect; nearly all actives have a fitted effect of over 55% in size
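Cell growth measured by CellTiter-Glo luminescence after a minimum 48 h, 37 C compound exposure with 20 nM CPT in Tdp1-knockout DT40 cells stably expressing hTDP1, seeded 400/well; qHTS titration format.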
HT1080-NT tox: kills 2HG-producing HT-1080-NT fibrosarcoma cells; hit rate 1.6% among 360,000; Potency, µM (titrated, usually from 46.1 µM), for the others: at the highest dose activity, negative = less viability, most hits filed as cytotoxic; HT-1080-NT fibrosarcoma viability, CellTiter-Glo ATP luminescence, 48 h;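 note: NT is the 2HG producing partner of a matched IDH1 knockdown line; potency is the fitted concentration of half-maximal effect; 0% = DMSO-treated cells and -100% = media-only wells without cells; nearly all actives have a fitted effect of over 55% in size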
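HT-1080-NT fibrosarcoma cells (2HG-overproducing), 750 cells/well in RPMI with 5% FBS, dosed after 2 h and incubated 48 h at 37C. CellTiter-Glo luminescence normalized to DMSO and no-cell wells; concentration-response curves fitted and classed.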
TDP1 cell noCPT: qHTS for Inhibitors of human tyrosyl-DNA phosphodiesterase 1 (TDP1): qHTS in cells in absence of CPT | DT40 Tdp1-/- hTDP1 cells, no CPT, ATP luminescence, 48 h | Potency, µM (highest dose often 46.2 µM), for the others: at the highest dose activity change, negative = growth inhibition, most hits filed as inhibitors | hit rate 15% among 420,000 | AID 686978, 2013; note: potency is the fitted concentration of half-maximal effect; nearly all actives have a fitted effect of over 55% in size
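Camptothecin absent (DMSO only). Human TDP1-complemented DT40 knockout cells, 400 cells/well, 37 °C for minimum 48 hr; ATP measured via CellTiter-Glo, 30 min dark incubation, luminescence.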
IL1B secr inh: inflammasome signaling inhibition, IL-1 beta readout. THP-1 LPS/ATP IL-1B secretion, AlphaLISA, 16 h; hits give low values. activity change, % at 57.5 µM. hit rate 4.7% among 360,000. AID 743279; in the data active = activity change below about -50%; inconclusive = mostly about -30% to -49%
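THP-1 cells pretreated 1 hr with compounds (up to 57.5 uM final), then stimulated with LPS (250 ng/mL final) plus ATP (1.25 mM final); secreted IL-1B measured by AlphaLISA after 16 hr, decreased signal indicating inhibition.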
HT1080 IDH1KD tx: HT-1080 IDH1 knockdown cell toxicity (counter line); HT-1080 IDH1 knockdown viability, ATP luminescence, 48 h; hit rate 2% among 360,000; AID 686971; Potency, µM (highest dose often 46.1 µM), inactives show top-dose activity, negative = toxicity, usual class: cytotoxic;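 note: potency is the fitted concentration of half-maximal effect; 0% = DMSO wells and -100% = cell-free medium wells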
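Viability of IDH1-knockdown HT-1080 fibrosarcoma cells was assessed by CellTiter-Glo after 48 h at 37 °C with titrated compound; concentration-effect curves were classified by fit quality and response size.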
An asterisk follows results filed as active; ? = inconclusive; . = no result shown; [ ] = dose if it differs, or a comment. Unless noted, calls come from the whole dose curve; as a rule, active = well fitted curve in the direction sought with a large enough effect; inconclusive = small, poorly fitted or top-dose-only effect, or another doubt; inactive = no such curve, though single readings can be large; an effect the other way counts as inactive or inconclusive. Unless noted, % is set by controls: 0 for no effect and ±100 for the full control effect.

SMILES	DT40 TDP1 CPT	HT1080-NT tox	TDP1 cell noCPT	IL1B secr inh	HT1080 IDH1KD tx
Fc1ccc(Cn2cnc3ccccc32)cc1	-28%	-11%	-34%	-14	-11%
COC(=O)c1ccncc1C(=O)Nc1ccc(Oc2ncc(C(F)(F)F)cc2Cl)cc1	2%	6%	-17%	22	4%
COC(=O)c1cc(NC(=O)CN(c2cccc(OC)c2)S(=O)(=O)c2ccccc2)ccc1Cl	?	-6%	16µM*	10	-14%
Cc1ccnc(NS(=O)(=O)c2ccc(NS(=O)(=O)c3ccccc3)cc2)n1	-10%	-2%	-13%	18	6%
O=C(CN1C(=O)NC2(CCc3ccccc32)C1=O)c1c[nH]c2ccccc12 (centres undefined)	-3%	-17%	-16%	-11	-22%
OCCCNCc1cc2cc3c(cc2nc1N1CCN(c2cccc(Cl)c2)CC1)OCO3	7%[9.04 µM]	.	-12%	.	.
Cc1cc(NC(=O)c2cc(-c3cccnc3)nc3c(C)c(C)ccc23)no1	?	-22%	16µM*	-18	?
C/C(=C\c1ccccc1)C(=O)N1CCN(Cc2ccc3c(c2)OCO3)CC1	-20%	-22%	-14%	-69*	-2%
COc1cccc(NC(=S)/C(=C(\[O-])c2cc(C)n(-c3ccccc3F)c2C)[n+]2ccc(N(C)C)cc2)c1	21µM*	-13%	12µM*	-17	-24%
Cc1cccn2c(=O)c(/C=C(\C#N)c3nc4ccccc4n3C)c(Oc3ccc(Br)cc3)nc12	10µM*	.	6.5µM*	.	.
CCOc1ccc(-c2cn3c(n2)sc2cc(C(=O)NCCCN4CCCCC4)ccc23)cc1	1.6µM*	.	1.6µM*	.	.
Cc1ccc(/C=N/NC(=O)CSc2nnc(-c3ccc(Cl)cc3)n2-c2ccc(Cl)cc2)o1	23µM*	18µM*	?	-3	?
C[C@H](CO)N1C[C@H](C)[C@H](CN(C)CC2CCCCC2)Oc2ccc(NS(=O)(=O)c3ccc(F)cc3)cc2CC1=O	?	-25%	?	113	-22%
OCCN1CCN(c2ncnc3c2ncn3[C@H]2CN(Cc3cccnc3)C[C@@H](CO)O2)CC1	7%	11%	-2%	21	8%
CCCS(=O)(=O)c1c(S(=O)(=O)CCC)c2cc(C(C)(C)C)ccn2c1C(=O)c1ccc(C)cc1	23µM*	.	15µM*	.	.
COc1ccc(C(CNc2nc(-c3cccnc3)nc3ccccc23)N(C)C)cc1 (centres undefined)	?	16µM*	?	-82*	16µM*
COc1cc(C(=O)Nc2nc3ccc(S(=O)(=O)N4CCOCC4)cc3s2)cc(OC)c1OC	?	-5%	-26%	22	-7%
CCC(C)NC(=O)C1CCC(CNS(=O)(=O)c2cccc3nsnc23)CC1 (centres undefined)	-5%	13%	14%	5	6%
O=C(COc1ncnc2c1cnn2-c1ccccc1)Nc1ccc(S(=O)(=O)N2CCCCC2)cc1	16µM*	-18%	?	0	-17%
COc1cc(/C=N/NC(=O)c2ccc(-c3ccccc3)cc2)cc(OC)c1OC	21µM*	0%	?	-20	-10%
CCCS(=O)(=O)NC(=O)C1(C)CCN(C(=O)c2oc3ccccc3c2C)C1 (centres undefined)	-20%	18%	3%	16	6%
COc1ccc(NC(=O)CCS(=O)(=O)c2ccc3c(c2)n(C)c(=O)c(=O)n3C)cc1Cl	8%	.	-13%	.	.
COc1ccccc1NC(=O)NC1(C(=O)N2CCC(O)CC2)CCCCC1	5%	3%	-12%	10	2%
C=CCn1c(=S)[nH]c2scc(-c3ccc(C)o3)c2c1=O	?	13µM*	10µM*	46	16µM*
N#CCCN(Cc1cccnc1)C(=O)c1sc2cc(F)ccc2c1Cl	?	0%	15µM*	5	-2%
SMILES	DT40 TDP1 CPT	HT1080-NT tox	TDP1 cell noCPT	IL1B secr inh	HT1080 IDH1KD tx
C=C(c1ccccc1)c1ccc(N(C)C)cc1	-22%	1%	-37%	-10	-4%
COC(CNC(=O)c1ccc2c(c1)ncn2-c1ccc(C)cc1C)OC	26%	28%	-9%	14	21%
COc1cc2c(cc1OC)CC(=O)NC=C2	7%	8%	-4%	2	3%
Cc1c(C=O)c2ccccc2n1CCOc1ccccc1F	23µM*	-8%	10µM*	13	-29%
CC1CC(C)CN(C(=O)c2ccc(S(=O)(=O)N3CC(C)CC(C)C3)cc2)C1 (centres undefined)	23µM*	-12%	18µM*	-77*	-1%
COc1ccc(-c2cc(C(F)(F)F)nc(SCC(=O)NCCc3ccc(OC)c(OC)c3)n2)cc1	21µM*	.	21µM*	.	.
O=C(Nc1nc2ccc(F)cc2s1)c1ccccn1	0.65µM*	?	0.52µM*	-95*	8.2µM*
Cc1ccc(Cn2cnc3ccccc32)cc1C	13µM*	-8%	16µM*	3	-30%
CCOCCc1nn2c(=O)cc(COC(=O)C3CCCCC3)nc2s1	-1%	.	-10%	.	.
CC(C)(C)OC(=O)CNC(=O)c1nc[nH]c1C(=O)N1CCN(C(=O)OC(C)(C)C)CC1	0%	2%	-1%	8	-5%
CCc1ccccc1N(C)C(=O)Cn1cnc2sc(C)c(S(=O)(=O)N3CCC(C)CC3)c2c1=O	-20%	.	-2%	.	.
Cc1ccc(S(=O)(=O)/N=C(/Nc2ccc([N+](=O)[O-])cc2)c2ccccc2)cc1	2%	-22%	?	12	-21%
Cc1ccc(NC(=O)c2ccc(N3CCOCC3)c([N+](=O)[O-])c2)cc1S(=O)(=O)N1CCOCC1	9.2µM*	-3%	7.3µM*	-78*	-15%
CC(=O)Oc1ccc(N(C(C)=O)S(=O)(=O)c2ccc3ccccc3c2)cc1	?	-23%	21µM*	?	2%
CCc1c(C(=O)NCc2ccccc2Cl)[nH]c(C)c1C(C)=O	23µM*	-16%	16µM*	30	-6%
